Data published in PubChem BioAssay (Tox21).
Several values for one entry are separate records, joined by “and”; a condition that tells them apart may be missing. Equal entries are not always repeated. Records with an inconclusive call do not appear. The source holds several records for some structures; these can differ, active in one and inactive in another. Activity calls are given as the source filed them. Calls come from the whole dose curve; as a rule, active = well fitted curve in the direction sought with a large enough effect in the repeat runs; inconclusive = weak or mixed curves; inactive = no such curve, though single readings can be large; an effect the other way counts as inactive or inconclusive.

What was measured:
[1] = Caspase-3/7 induction in CHO-K1 cells by small molecules, qHTS assay (AID 1346980); settings: CHO-K1 caspase-3/7 induction, Caspase-Glo luminescence, 17 h; series mostly up to 92.4 µM; note: nearly all actives have a fitted effect of over 15% in size
How it was run: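 Luminescent Caspase-Glo 3/7 read (30min, room temperature) quantified apoptosis induction. Cells were wild-type CHO-K1, treated with compound for 17hr at 37 C and 5% CO2.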

[2] = target: Nuclear receptor subfamily 1 group I member 2 (Homo sapiens) (UniProt O75469); test: Human pregnane X receptor (PXR) small molecule agonists, qHTS assay (AID 1346982); settings: PXR-Luc HepG2, CYP3A4 luciferase reporter, 24 h; series mostly up to 92.4 µM; note: nearly all actives have a fitted effect of over 35% in size; note: potency is the fitted concentration of half-maximal effect
How it was run: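 Luminescence (ONE-Glo, 30 min RT) after 24 hr compound exposure of PXR-Luc HepG2 cells; cells rested 5 hr post-plating in 5% charcoal-stripped FBS medium.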

[3] = target: Cytochrome P450 2D6 (Homo sapiens) (UniProt P10635); test: Cytochrome P450 Family 2 Subfamily D Member 6 (CYP2D6) small molecule antagonists: luciferase reporter qHTS assay (AID 1671196); settings: P450-Glo CYP2D6 enzyme assay, luciferin luminescence, 1 h; series mostly up to 115 µM; note: nearly all actives have a fitted effect of over 50% in size; note: potency is the fitted concentration of half-maximal effect
How it was run: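 Inhibition of CYP2D6 was gauged by loss of luminescence, since light produced tracks the luciferin generated from a proluciferin substrate. A 10 min room-temperature preincubation preceded 1 h NADPH-supported turnover.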

[4] = target: Cytochrome P450 2C9 (Homo sapiens) (UniProt P11712); test: Cytochrome P450 Family 2 Subfamily C Member 9 (CYP2C9) small molecule antagonists: luciferase reporter qHTS assay (AID 1671198); settings: P450-Glo CYP2C9 enzyme assay, luciferin luminescence; series mostly up to 115 µM; note: nearly all actives have a fitted effect of over 50% in size; note: potency is the fitted concentration of half-maximal effect
How it was run: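 Enzyme-substrate mix preincubated with compound 10 min at room temperature; reaction started with NADPH regeneration solution, 1 h 37C. Luminescent luciferin product read after 20 min detection reagent.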

[5] = target: Cytochrome P450 1A2 (Homo sapiens) (UniProt P05177); test: Cytochrome P450 Family 1 Subfamily A Member 2 (CYP1A2) small molecule antagonists: luciferase reporter qHTS assay (AID 1671199); settings: P450-Glo CYP1A2 enzyme, luciferin luminescence, 1 h; series mostly up to 115 µM; note: nearly all actives have a fitted effect of over 50% in size; note: potency is the fitted concentration of half-maximal effect
How it was run: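 Signal from luciferin formed by CYP1A2 from a proluciferin substrate is read as luminescence, expressed in relative luminescence units. Compounds sit with enzyme 10 min, NADPH-driven reaction runs 1 h, all at room temperature.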

[6] = target: Voltage-gated inwardly rectifying potassium channel KCNH2 (Homo sapiens) (UniProt Q12809); test: Human Ether-a-go-go-Related Gene (hERG) channel small molecule antagonists: fluorescence cell-based qHTS assay (AID 1671200); settings: hERG-U2OS cells, FluxOR thallium flux fluorescence; series mostly up to 76.8 µM;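 note: hERG-expressing U2OS cells given a thallium stimulus after FluxOR II dye loading; nearly all actives have a fitted effect of over 50% in size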
How it was run: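 Kinetic two-minute fluorescence traces, sampled at 1 s, were collected following thallium stimulus of U2OS cells (1000 per well) that had been cultured overnight at 37 C and loaded with FluxOR II.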

[7] = target: Cytochrome P450 3A4 (Homo sapiens) (UniProt P08684); test: Cytochrome P450 Family 3 Subfamily A Member 4 (CYP3A4) small molecule antagonists: luciferase reporter qHTS assay (AID 1671201); settings: P450-Glo CYP3A4 enzyme, luciferin luminescence, 1 h; series mostly up to 115 µM; note: nearly all actives have a fitted effect of over 50% in size; note: potency is the fitted concentration of half-maximal effect
How it was run: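 Proluciferin-to-luciferin conversion by CYP3A4, NADPH-regenerated, 1 h RT; luminescence read as RLU. Ketoconazole as control.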

[8] = target: Cytochrome P450 2C19 (Homo sapiens) (UniProt P33261); test: Cytochrome P450 Family 2 Subfamily C Member 19 (CYP2C19) small molecule antagonists: luciferase reporter qHTS assay (AID 1671197); settings: P450-Glo CYP2C19 enzyme, luciferin luminescence, 1 h; series mostly up to 115 µM; note: nearly all actives have a fitted effect of over 65% in size; note: potency is the fitted concentration of half-maximal effect
How it was run: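 Compounds were tested on CYP2C19 activity via proluciferin conversion to luciferin. The 37C, 1 h reaction followed NADPH addition; detection reagent stopped it.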

[9] = target: Nuclear receptor subfamily 1 group I member 2 (Rattus norvegicus) (UniProt Q9R1A7); test: Rat pregnane X receptor (rPXR) activation by small molecules, qHTS assay (AID 1346983); settings: rPXR luciferase reporter cells, One-Glo luminescence, 24 h; max activation: stronger effect = higher value; note: nearly all actives have a fitted effect of over 20% in size; note: potency is the fitted concentration of half-maximal effect
How it was run: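 Luminescent readout (One-Glo luciferase, 30 min room temperature) followed 24 hr compound treatment at 37 C of rPXR cells plated 2,000 per well and preincubated 5hr; qHTS format with compounds delivered in DMSO.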

[10] = target: Nuclear receptor subfamily 1 group I member 2 (Homo sapiens) (UniProt O75469); test: Human pregnane X receptor (PXR) activation by small molecules, qHTS assay (AID 1346985); settings: DPX-2 HepG2 CYP3A4-luciferase, 24 h; series mostly up to 38.3 µM; note: nearly all actives have a fitted effect of over 40% in size
How it was run: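 DPX-2 cells (HepG2 co-transfected with a PXR response element and a CYP3A4-promoter luciferase construct) were seeded at 2,000 per well, rested 5 hr at 37C, then exposed to DMSO-dissolved compounds for 24 hr. Activation was read as luciferase luminescence.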
% is set by controls: 0 for no effect and ±100 for the full control effect.

Nuclear receptor subfamily 1 group I member 2 (Homo sapiens), sequence (O75469 whole entry, looked up): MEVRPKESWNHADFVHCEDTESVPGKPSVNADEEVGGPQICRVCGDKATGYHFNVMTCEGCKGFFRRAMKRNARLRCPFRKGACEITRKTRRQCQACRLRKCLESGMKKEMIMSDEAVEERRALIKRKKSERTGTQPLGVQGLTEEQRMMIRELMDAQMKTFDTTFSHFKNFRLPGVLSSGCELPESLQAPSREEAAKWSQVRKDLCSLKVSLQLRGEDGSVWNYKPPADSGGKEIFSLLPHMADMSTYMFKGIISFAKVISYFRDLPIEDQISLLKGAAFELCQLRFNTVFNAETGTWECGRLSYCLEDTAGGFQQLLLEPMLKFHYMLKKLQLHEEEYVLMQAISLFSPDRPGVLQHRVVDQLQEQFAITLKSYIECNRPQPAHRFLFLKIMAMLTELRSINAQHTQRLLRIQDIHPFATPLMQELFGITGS
Cytochrome P450 1A2 (Homo sapiens), sequence (P05177 whole entry, looked up): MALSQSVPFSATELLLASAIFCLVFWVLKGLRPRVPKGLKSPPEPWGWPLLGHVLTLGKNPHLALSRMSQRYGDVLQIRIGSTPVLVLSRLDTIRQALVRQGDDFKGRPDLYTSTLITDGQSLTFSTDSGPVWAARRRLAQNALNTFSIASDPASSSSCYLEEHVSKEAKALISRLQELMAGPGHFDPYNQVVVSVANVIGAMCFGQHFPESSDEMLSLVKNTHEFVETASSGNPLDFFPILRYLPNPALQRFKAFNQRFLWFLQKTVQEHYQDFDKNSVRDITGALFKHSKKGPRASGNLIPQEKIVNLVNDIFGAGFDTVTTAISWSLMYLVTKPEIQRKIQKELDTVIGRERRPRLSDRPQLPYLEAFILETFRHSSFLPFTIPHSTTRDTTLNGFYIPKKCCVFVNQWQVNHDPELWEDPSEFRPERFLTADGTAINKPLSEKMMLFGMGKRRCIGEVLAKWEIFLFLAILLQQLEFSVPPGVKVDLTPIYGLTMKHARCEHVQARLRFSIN
Cytochrome P450 2C19 (Homo sapiens), sequence (P33261 whole entry, looked up): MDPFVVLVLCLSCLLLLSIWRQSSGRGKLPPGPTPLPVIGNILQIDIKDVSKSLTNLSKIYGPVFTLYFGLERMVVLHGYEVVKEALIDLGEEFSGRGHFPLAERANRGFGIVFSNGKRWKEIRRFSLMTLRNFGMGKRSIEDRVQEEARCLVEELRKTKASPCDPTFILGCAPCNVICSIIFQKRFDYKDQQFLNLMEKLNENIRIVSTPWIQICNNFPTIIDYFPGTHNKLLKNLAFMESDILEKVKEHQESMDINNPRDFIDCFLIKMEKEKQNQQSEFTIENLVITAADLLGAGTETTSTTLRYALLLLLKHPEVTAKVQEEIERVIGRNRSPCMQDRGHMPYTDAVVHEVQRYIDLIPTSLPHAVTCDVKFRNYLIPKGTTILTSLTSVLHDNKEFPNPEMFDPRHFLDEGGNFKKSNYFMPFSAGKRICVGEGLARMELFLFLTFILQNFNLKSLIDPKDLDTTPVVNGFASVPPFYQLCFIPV
Cytochrome P450 3A4 (Homo sapiens), sequence (P08684 whole entry, looked up): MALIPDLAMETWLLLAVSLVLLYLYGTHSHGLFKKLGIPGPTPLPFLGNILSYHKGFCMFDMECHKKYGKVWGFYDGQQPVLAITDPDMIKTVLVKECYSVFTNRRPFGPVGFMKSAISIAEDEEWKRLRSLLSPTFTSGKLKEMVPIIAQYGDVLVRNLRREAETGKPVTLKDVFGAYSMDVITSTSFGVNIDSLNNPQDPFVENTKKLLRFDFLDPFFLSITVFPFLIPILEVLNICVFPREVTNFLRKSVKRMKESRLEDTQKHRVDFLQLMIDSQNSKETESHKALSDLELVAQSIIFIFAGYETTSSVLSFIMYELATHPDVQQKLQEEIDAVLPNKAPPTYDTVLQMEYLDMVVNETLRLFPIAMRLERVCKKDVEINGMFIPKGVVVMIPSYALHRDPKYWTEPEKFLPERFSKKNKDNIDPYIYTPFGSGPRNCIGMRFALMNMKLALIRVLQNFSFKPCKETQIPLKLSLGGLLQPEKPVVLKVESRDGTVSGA
Cytochrome P450 2C9 (Homo sapiens), sequence (P11712 whole entry, looked up): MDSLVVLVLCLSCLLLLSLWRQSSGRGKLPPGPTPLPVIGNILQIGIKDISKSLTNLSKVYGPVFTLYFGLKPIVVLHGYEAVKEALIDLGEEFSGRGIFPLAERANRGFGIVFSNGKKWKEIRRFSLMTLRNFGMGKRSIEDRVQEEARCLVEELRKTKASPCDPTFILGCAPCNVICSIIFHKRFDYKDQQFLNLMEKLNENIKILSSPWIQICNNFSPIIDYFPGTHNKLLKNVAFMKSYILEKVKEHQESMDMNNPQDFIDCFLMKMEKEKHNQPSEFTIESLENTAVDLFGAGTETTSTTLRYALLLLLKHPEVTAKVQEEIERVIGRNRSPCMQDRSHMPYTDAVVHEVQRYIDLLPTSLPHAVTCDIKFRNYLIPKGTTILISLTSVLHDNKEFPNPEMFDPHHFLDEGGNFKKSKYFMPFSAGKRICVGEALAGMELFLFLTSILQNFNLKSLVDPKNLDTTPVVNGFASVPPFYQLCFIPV
Voltage-gated inwardly rectifying potassium channel KCNH2 (Homo sapiens), sequence (Q12809 whole entry, looked up): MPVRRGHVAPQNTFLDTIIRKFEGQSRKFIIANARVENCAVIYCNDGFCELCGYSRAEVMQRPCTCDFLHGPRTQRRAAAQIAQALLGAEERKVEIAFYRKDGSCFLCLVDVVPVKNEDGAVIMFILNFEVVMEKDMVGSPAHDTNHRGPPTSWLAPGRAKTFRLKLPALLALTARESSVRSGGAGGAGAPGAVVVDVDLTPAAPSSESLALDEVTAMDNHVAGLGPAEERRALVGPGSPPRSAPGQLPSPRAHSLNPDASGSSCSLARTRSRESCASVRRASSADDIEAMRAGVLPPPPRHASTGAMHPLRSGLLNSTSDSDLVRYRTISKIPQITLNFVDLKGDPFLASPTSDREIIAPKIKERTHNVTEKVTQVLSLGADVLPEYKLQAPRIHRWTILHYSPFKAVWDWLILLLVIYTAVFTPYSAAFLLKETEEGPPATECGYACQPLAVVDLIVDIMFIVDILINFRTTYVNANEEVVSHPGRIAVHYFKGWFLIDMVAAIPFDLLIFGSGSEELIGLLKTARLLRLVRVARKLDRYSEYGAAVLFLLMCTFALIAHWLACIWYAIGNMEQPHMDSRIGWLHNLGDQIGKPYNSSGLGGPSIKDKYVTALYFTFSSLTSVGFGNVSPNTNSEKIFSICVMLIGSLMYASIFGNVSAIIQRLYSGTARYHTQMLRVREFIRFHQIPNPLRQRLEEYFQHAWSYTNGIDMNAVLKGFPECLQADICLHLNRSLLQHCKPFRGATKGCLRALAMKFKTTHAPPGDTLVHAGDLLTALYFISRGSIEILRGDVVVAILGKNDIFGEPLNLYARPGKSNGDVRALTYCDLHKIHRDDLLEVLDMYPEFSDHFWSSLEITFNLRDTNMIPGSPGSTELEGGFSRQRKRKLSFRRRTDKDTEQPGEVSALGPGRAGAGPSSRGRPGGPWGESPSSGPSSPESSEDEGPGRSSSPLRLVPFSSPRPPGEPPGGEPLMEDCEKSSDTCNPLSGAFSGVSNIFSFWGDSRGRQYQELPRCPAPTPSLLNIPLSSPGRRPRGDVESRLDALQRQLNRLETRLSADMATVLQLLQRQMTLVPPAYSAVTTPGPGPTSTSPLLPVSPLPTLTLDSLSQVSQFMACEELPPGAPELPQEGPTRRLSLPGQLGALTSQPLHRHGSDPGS
Nuclear receptor subfamily 1 group I member 2 (Rattus norvegicus), sequence (Q9R1A7 whole entry, looked up): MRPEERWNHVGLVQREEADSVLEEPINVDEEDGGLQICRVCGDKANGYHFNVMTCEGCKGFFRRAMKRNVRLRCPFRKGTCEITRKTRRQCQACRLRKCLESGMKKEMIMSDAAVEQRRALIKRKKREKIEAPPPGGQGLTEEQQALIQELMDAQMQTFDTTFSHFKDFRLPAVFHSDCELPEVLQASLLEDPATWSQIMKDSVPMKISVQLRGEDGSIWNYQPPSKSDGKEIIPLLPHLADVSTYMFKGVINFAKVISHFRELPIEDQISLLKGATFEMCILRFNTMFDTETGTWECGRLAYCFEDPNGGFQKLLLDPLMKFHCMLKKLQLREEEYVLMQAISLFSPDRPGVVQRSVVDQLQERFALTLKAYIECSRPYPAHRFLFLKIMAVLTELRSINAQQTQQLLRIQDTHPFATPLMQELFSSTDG
Cytochrome P450 2D6 (Homo sapiens), sequence (P10635 whole entry, looked up): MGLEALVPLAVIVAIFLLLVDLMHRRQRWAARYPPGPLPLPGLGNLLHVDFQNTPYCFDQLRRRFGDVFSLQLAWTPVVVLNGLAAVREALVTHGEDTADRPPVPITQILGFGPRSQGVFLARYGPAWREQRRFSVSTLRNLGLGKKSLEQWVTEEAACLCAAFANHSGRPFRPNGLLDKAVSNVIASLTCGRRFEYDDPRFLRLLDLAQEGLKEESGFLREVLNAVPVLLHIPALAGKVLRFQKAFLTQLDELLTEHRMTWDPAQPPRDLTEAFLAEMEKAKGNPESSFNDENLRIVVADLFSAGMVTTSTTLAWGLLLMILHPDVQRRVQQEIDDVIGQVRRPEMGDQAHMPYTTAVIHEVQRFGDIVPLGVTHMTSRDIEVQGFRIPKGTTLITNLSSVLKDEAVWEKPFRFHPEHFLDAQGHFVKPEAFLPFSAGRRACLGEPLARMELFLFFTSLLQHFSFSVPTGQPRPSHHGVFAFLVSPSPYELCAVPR

CCCCCCCCCCCCCCO
inactive: outcome [1] | Potency [2] | Potency [3] | Potency [4] | outcome [6] | Potency [7]
active: Potency [5] 22.4 µM

COc1ccc(Cl)cc1C(=O)NCCc1ccc(S(=O)(=O)NC(=O)NC2CCCCC2)cc1
inactive: outcome [1] | Potency [3] | Potency [5]

CC(=O)c1ccccc1
active: Potency [5] 32.9 µM
inactive: outcome [1] | Potency [2] | Potency [3] | Potency [4] | outcome [6] | Potency [7]

CCCCCCCCCCCCCCCO
inactive: outcome [1] | Potency [2] | outcome [6] | Potency [7]
active: Potency [8] 35.9 µM and 39.9 µM | Potency [4] 40.3 µM | Potency [5] 71.6 µM

c1ccc2c(c1)ccc1ccccc12
active: Potency [8] 77.5 µM and 39.9 µM | Potency [5] 6.16 µM and 3.99 µM
inactive: outcome [1] | Potency [2] | outcome [6] | Potency [7]

COCCCOc1ccnc(CS(=O)c2nc3ccccc3[nH]2)c1C (configuration not stated)
active: Potency [9] 14.1 µM
inactive: outcome [1] | outcome [6]

CCCSc1ccc2nc(NC(=O)OC)[nH]c2c1
inactive: outcome [1] | Potency [8] | outcome [6]
active: Potency [5] 5.64 µM and 5.75 µM

O=c1[nH]nnc2ccccc12
inactive: outcome [1] | Potency [2] | Potency [8] | Potency [4] | Potency [5] | outcome [6] | Potency [7]

CC(C)(C)[C@@H](O)[C@@H](Cc1ccc(Cl)cc1)n1cncn1
active: Potency [2] 34.1 µM | Potency [3] 71 µM | Potency [8] 250 nM and 159 nM | Potency [4] 11.2 µM and 22.4 µM | Potency [7] 112 nM and 200 nM
inactive: outcome [1] | Potency [5] | outcome [6]

CCOC(=O)NNc1nncc2ccccc12
active: Potency [5] 20 µM
inactive: outcome [1] | Potency [2] | Potency [8] | Potency [4] | outcome [6] | Potency [7]

Cc1cc(C)c(C)cc1C
inactive: outcome [1] | Potency [2] | Potency [3] | Potency [4] | Potency [5] | outcome [6] | Potency [7]

C#C[C@]1(O)CC[C@H]2[C@@H]3CCC4=CC(=O)CC[C@@H]4[C@H]3CC[C@@]21C
inactive: outcome [1] | max activation [9] -1% | Potency [10] | Potency [3] | Potency [5] | outcome [6]
active: Potency [2] 48.6 µM | Potency [8] 5.03 µM and 4.36 µM

OCC(CO)(CBr)CBr
40.4 µM (active) and inactive: Potency [5]
inactive: outcome [1] | Potency [2] | Potency [3] | Potency [4] | outcome [6] | Potency [7]

C[C@H]1C[C@@H]2[C@H]([C@@H](O)C[C@@]3(C)[C@H]2CC[C@]3(O)C(=O)CO)[C@@]2(C)C=CC(=O)C=C12
active: Potency [9] 1.58 µM
inactive: outcome [1] | Potency [5] | outcome [6]

CCCCCCCCCCCCS
inactive: outcome [1] | Potency [2] | Potency [3] | Potency [4] | Potency [5] | outcome [6] | Potency [7]

CC1=C(C)S(=O)(=O)CCS1(=O)=O
inactive: outcome [1] | Potency [2] | Potency [4] | Potency [5] | outcome [6] | Potency [7]
69.7 µM (active) and inactive: Potency [8]

CN(C)CCC(c1ccccc1)c1ccccn1 (configuration not stated)
40 µM (active) and inactive: Potency [5]
active: Potency [3] 35.7 µM
inactive: outcome [1] | max activation [9] -3.67% | Potency [8] | Potency [4] | outcome [6] | Potency [7]

Cc1cccnc1
inactive: outcome [1] | Potency [2] | Potency [3] | Potency [8] | Potency [4] | Potency [5] | outcome [6] | Potency [7]

N[C@@H](Cc1cc(I)c(Oc2cc(I)c(O)c(I)c2)c(I)c1)C(=O)O
inactive: outcome [1] | max activation [9] -0.369% | Potency [8] | outcome [6] | Potency [7]

CC(O)COCC(C)O (configuration not stated)
inactive: outcome [1] | Potency [2] | Potency [3] | Potency [8] | Potency [4] | Potency [5] | outcome [6] | Potency [7]

CCN(CC)CCCC(C)Nc1ccnc2cc(Cl)ccc12 (configuration not stated)
inactive: caspase-3/7 activation [1] 0.759% [at 8.39 µM] and -0.715% [at 19 µM] | activation [2] 3.19% [at 8.39 µM] and -3.77% [at 19 µM] | max activation [9] -1.5% | Potency [10] | activity change, negative = inhibition [6] 0.661% [at 6.97 µM] and 1.69% [at 15.8 µM]

CCCCC(CC)COC(=O)CS (configuration not stated)
64.1 µM (active) and inactive: Potency [5]
25.5 µM (active) and inactive: Potency [8]
active: Potency [4] 64.1 µM and 71 µM | Potency [7] 40.4 µM
inactive: outcome [1] | Potency [2] | outcome [6]

O=[N+]([O-])c1ccc(/C=C/c2ccc([N+](=O)[O-])cc2S(=O)(=O)O)c(S(=O)(=O)O)c1
inactive: outcome [1] | Potency [2] | Potency [3] | Potency [5] | outcome [6] | Potency [7]
active: Potency [4] 31.7 µM and 39.9 µM

COc1cc(Cc2cnc(N)nc2N)cc(OC)c1OC
inactive: outcome [1] | Potency [8] | Potency [4] | outcome [6]
35.5 µM (active) and inactive: Potency [5]
